Source: PubChem BioAssay
KB-V1 MDR tox = qHTS assay for MDR1-selective chemotherapeutics: Primary screen using the drug-selected MDR subline cells KB-V1; KB-V1 MDR cells viability, CellTiter-Glo, 72 h; Potency, µM (top dose mostly 46.1 µM), most hits filed as cytotoxic; 3.4% of 400,000 active; further: on the % scale 0 is the no-effect control and ±100 the full control effect; nearly all actives have a fitted effect of over 60% in size
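Cells of the MDR subline KB-V1 are plated, dosed with compound at multiple concentrations, and incubated 72 h at 37 degrees C; CellTiter-Glo is then added and luminescence read after 10 min.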
SW480 rereplic = A quantitative high throughput screen for small molecules that induce DNA re-replication in SW480 colon adenocarcinoma cells; 1.8% of 340,000 active; Potency, µM (highest dose often 46.1 µM), for inactives: top-dose re-replication activation, usual class: activators; SW480 DNA re-replication, Hoechst DNA content imaging, 48 h; AID 624297, 2012; further: % of control where 0% means no effect; nearly all actives have a fitted effect of over 55% in size
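Compounds, transferred as 23 nL by pin tool, were incubated with cells for 48 hr; DNA content per nucleus was then quantified by Hoechst staining and fluorescence plate imaging.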
MCF10A rerep = A quantitative high throughput screen for small molecules that induce DNA re-replication in MCF 10a normal breast cells; Potency, µM (doses to about 46.1 µM), without a hit: at the highest dose activity, positive = re-replication, hits mostly activators; 2.9% of 350,000 active; MCF 10A DNA re-replication, Hoechst nuclear intensity, 48 h; AID 624296, 2012; further: % of control where 0% means no effect; nearly all actives have a fitted effect of over 50% in size
KB-3-1 cytotox = qHTS assay for MDR1-selective chemotherapeutics: Primary screen using the parental adenocarcinoma cell KB-3-1 | KB-3-1 viability, CellTiter-Glo ATP luminescence, 72 h | Potency, µM (doses to about 46.1 µM), hits mostly cytotoxic | 1.4% of 400,000 active | AID 1347075, 2019; further: on the % scale 0 is the no-effect control and ±100 the full control effect; nearly all actives have a fitted effect of over 60% in size
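Luminescent ATP read-out (CellTiter-Glo) measures survival of drug-naive KB-3-1 cells after 72 h compound exposure at 37 °C. Titration series was screened from lowest to highest concentration, with DMSO vehicle plates as background controls.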
ELG1 repair inh = qHTS screen for small molecules that inhibit ELG1-dependent DNA repair in human embryonic kidney (HEK293T) cells expressing luciferase-tagged ELG1 | HEK293T ELG1-luciferase reporter, luminescence, 16 h; DNA damage induced by 5-fluorouridine | Potency, µM (doses to about 46.1 µM), without a hit: at the top dose activity change, negative = inhibition, hits mostly inhibitors | 2.3% of 330,000 active | AID 504467, 2011; further: on the % scale 0 is the no-effect control and ±100 the full control effect; nearly all actives have a fitted effect of over 55% in size
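5-Fluorouridine DNA damage + compound/DMSO, 2,000 cells/well, 16 h, 37 °C/5% CO2. ONE-Glo, 30 min RT, luminescence. Readout = decrease in reporter signal.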
Active calls of the source: *; ! = not confirmed by another sample. Rows were chosen to be rich in hits. Some 8.2% of all compounds tested hit in one or more screens of this group. The call rests on the fitted dose curve; in most records, active means well fitted curve in the direction sought with a large enough effect; inconclusive means small, poorly fitted or top-dose-only effect, or another doubt; inactive means no such curve, though single readings can be large; an effect the other way counts as inactive or inconclusive. Potency means the concentration at half of the fitted maximal effect.

Results for O=C(Nc1ccc2c(c1)OCCO2)N1CCN(c2ccc(F)cc2)CC1 ?
KB-V1 MDR tox: 21µM*; SW480 rereplic: 2%; MCF10A rerep: 10%; KB-3-1 cytotox: inconclusive; ELG1 repair inh: inconclusive

Results for CC1=C(C(=O)N(C)C)CC(CC(=O)NCCCN(C)C)C(=O)N1Cc1ccccc1 (centres undefined) ?
KB-V1 MDR tox: inactive; KB-3-1 cytotox: inactive

How did O=C(NNc1c(Cl)cncc1Cl)c1sccc1Cl do in these assays?
KB-V1 MDR tox: inconclusive; SW480 rereplic: -11%; MCF10A rerep: 1%; KB-3-1 cytotox: inactive; ELG1 repair inh: -17%

Results for Cn1c(=O)c2c(nc(N/N=C/c3ccncc3)n2Cc2ccccc2)n(C)c1=O ?
KB-V1 MDR tox: inactive; SW480 rereplic: -19%; MCF10A rerep: -5%; KB-3-1 cytotox: inactive; ELG1 repair inh: -12%

Results for CC(=O)N(c1ccc(Cl)cc1)c1cn(C(C)=O)c2ccccc12 ?
KB-V1 MDR tox: inactive; SW480 rereplic: 2%; MCF10A rerep: 0%; KB-3-1 cytotox: inactive; ELG1 repair inh: -1%

Results for COc1cccc(CNC(=O)Cn2c(=O)oc3cc(S(=O)(=O)N4CCCC4)ccc32)c1 ?
KB-V1 MDR tox: inactive; KB-3-1 cytotox: inactive

Results for COc1ccc(-c2c(-c3ccccc3OC)oc3ccccc23)cn1 ?
KB-V1 MDR tox: inactive; SW480 rereplic: -4%; MCF10A rerep: 16µM*; KB-3-1 cytotox: inactive; ELG1 repair inh: inconclusive

Results for COC(=O)c1c(SCC(=O)Nc2cc(C)cc(C)c2)[nH]c2ccccc2c1=O ?
KB-V1 MDR tox: inactive; KB-3-1 cytotox: inconclusive

How did Cc1nc(-c2ccc(S(=O)(=O)NCc3ccc(N(C)C)cc3)cc2)co1 do in these assays?
KB-V1 MDR tox: inconclusive; KB-3-1 cytotox: inactive

Results for Cc1ccc(-c2csc3ncnc(N4CCN(C(=O)c5ccco5)CC4)c23)cc1 ?
KB-V1 MDR tox: 21µM*; SW480 rereplic: 6%; MCF10A rerep: 22%; KB-3-1 cytotox: inactive; ELG1 repair inh: 16µM*

Results for O=C(Nc1ccccc1)Oc1cccc(Br)c1 ?
KB-V1 MDR tox: inactive; SW480 rereplic: -6%; MCF10A rerep: 2%; KB-3-1 cytotox: inactive; ELG1 repair inh: inconclusive

Results for Cc1ccc(C(=O)Nc2ncc(Cc3ccc(SC(F)F)cc3)s2)cc1 ?
KB-V1 MDR tox: 1µM*; SW480 rereplic: 0.73µM*; MCF10A rerep: inconclusive; KB-3-1 cytotox: inconclusive; ELG1 repair inh: inconclusive

What do the screens show for `COc1ccc(NC(=O)c2sc3nc(N4CCCC4)c4c(c3c2N)CC(C)(C)OC4)c(OC)c1`?
KB-V1 MDR tox: inactive; SW480 rereplic: 2.9µM*; MCF10A rerep: inconclusive; KB-3-1 cytotox: inactive; ELG1 repair inh: 0%

Results for CC(=O)c1c(C)[nH]c(C(=O)OCC(=O)Nc2cccc(S(=O)(=O)N(C)C)c2)c1C ?
KB-V1 MDR tox: inactive; SW480 rereplic: 3%; MCF10A rerep: 15%; KB-3-1 cytotox: inactive; ELG1 repair inh: 13µM*

How did Cc1ncc(CN2CCCC(C(=O)Nc3ccc(-c4cccc(F)c4)cc3)C2)n1C (centres undefined) do in these assays?
KB-V1 MDR tox: inconclusive; SW480 rereplic: inconclusive; MCF10A rerep: 23µM*; KB-3-1 cytotox: inconclusive; ELG1 repair inh: -20%

How did CCOC(=O)C[C@H]1c2ccccc2S(=O)(=O)N1Cc1ccc(Cl)cc1 do in these assays?
KB-V1 MDR tox: 16µM*!; SW480 rereplic: -2%; MCF10A rerep: 18%; KB-3-1 cytotox: inconclusive

Results for COc1ccc(NC(=O)C2Cc3c(-c4cccc(C(C)=O)c4)ccnc3O2)cn1 (centres undefined) ?
KB-V1 MDR tox: inactive; KB-3-1 cytotox: 2.1µM*

How did CCC(CC)C(=O)N1N=C(c2ccc(NS(C)(=O)=O)cc2)CC1c1ccc(C)cc1 (centres undefined) do in these assays?
KB-V1 MDR tox: 18µM*; SW480 rereplic: -11%; MCF10A rerep: 4%; KB-3-1 cytotox: inactive; ELG1 repair inh: inconclusive

Results for CC(C)CC1(C(=O)NCc2cc(F)cc(C(F)(F)F)c2)C=CCN1C(=O)c1ccccc1 (centres undefined) ?
KB-V1 MDR tox: inactive; SW480 rereplic: 8%; MCF10A rerep: 1.5µM*; KB-3-1 cytotox: inactive; ELG1 repair inh: -11%

What do the screens show for `COc1ccc(OC)c2nc3c(C(=O)NCCN(C)C)cccc3nc12`?
KB-V1 MDR tox: 21µM*; SW480 rereplic: inconclusive; MCF10A rerep: inconclusive; KB-3-1 cytotox: inconclusive

How did COc1ccc(CN(Cc2cc3cc4c(cc3[nH]c2=O)OCO4)C(=O)NC2CCCCC2)cc1 do in these assays?
KB-V1 MDR tox: inactive; SW480 rereplic: 10%; MCF10A rerep: 7%; KB-3-1 cytotox: inconclusive; ELG1 repair inh: 16µM*

Results for Cc1csc(NC(=O)c2cc3c(s2)CCCC3)n1 ?
KB-V1 MDR tox: inactive; SW480 rereplic: 10%; MCF10A rerep: -8%; KB-3-1 cytotox: inactive; ELG1 repair inh: inconclusive

What do the screens show for `CCN(Cc1nc2cc(Cl)ccc2c(=O)[nH]1)C(=O)c1cccc(NC(=O)c2cccs2)c1`?
KB-V1 MDR tox: inactive; SW480 rereplic: 2%; MCF10A rerep: 9%; KB-3-1 cytotox: inactive; ELG1 repair inh: 16µM*

Results for COc1ccc(C(=O)C2CCN(C(=S)NCCc3ccc(OC)c(OC)c3)CC2)cc1 ?
KB-V1 MDR tox: inactive; SW480 rereplic: 0%; MCF10A rerep: -21%; KB-3-1 cytotox: inactive; ELG1 repair inh: 21µM*

What do the screens show for `Oc1c(N=NC(=S)Nc2ccccc2F)c2ccccc2n1Cc1ccc(F)cc1`?
KB-V1 MDR tox: inactive; SW480 rereplic: 0%; MCF10A rerep: -5%; KB-3-1 cytotox: inactive; ELG1 repair inh: 5.2µM*

How did COc1ccc(NC(=O)C(C)NS(=O)(=O)c2ccccc2)cc1Cl (centres undefined) do in these assays?
KB-V1 MDR tox: inactive; SW480 rereplic: -2%; MCF10A rerep: 6%; KB-3-1 cytotox: inactive; ELG1 repair inh: 6%

How did CC1(C)Cc2c(C#N)c(N3CCN(C(=O)c4ccccc4)CC3)nc(-c3ccco3)c2CS1 do in these assays?
KB-V1 MDR tox: inconclusive; SW480 rereplic: 2%; MCF10A rerep: 13µM*; KB-3-1 cytotox: inconclusive; ELG1 repair inh: inconclusive

How did CC(C)COc1ccc2[nH]c3c(c2c1)CCCC3=O do in these assays?
KB-V1 MDR tox: 0.18µM*; SW480 rereplic: -4%; MCF10A rerep: 0%; KB-3-1 cytotox: 0.92µM*; ELG1 repair inh: 20%

Results for COC1CCN(C(=O)c2cc(COc3cc(C)ccc3C)on2)CC1 ?
KB-V1 MDR tox: inconclusive; KB-3-1 cytotox: inactive
